# Screens from PubChem.
# SARS PLP yeast – qHTS of Yeast-based Assay for SARS-CoV PLP. Potency, µM (series often up to 32.9 µM), without a hit: top-dose activity, positive = growth rescue, most hits filed as activators. S. cerevisiae expressing SARS-CoV PLpro, growth rescue. 0.19% of 330,000 active. AID 485353, 2010; further: 0% is about no effect; nearly all actives have a fitted effect of over 55% in size
# Pf growth 96h – Primary qHTS for delayed death inhibitors of the malarial parasite plastid, 96 hour incubation | P. falciparum luciferase reporter growth, 96 h | Potency, µM (doses to about 28.7 µM), for inactives: at the top dose activity change, negative = inhibition, most hits filed as inhibitors | 6.9% of 320,000 active; active means well fitted inhibition curve with a large enough effect; inconclusive means small, poorly fitted or top-dose-only effect, or another doubt; inactive means no such curve, though single readings can be large or run the other way; further: on the % scale 0 is the no-effect control and ±100 the full control effect
#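 P. falciparum expressing integrated firefly luciferase, in erythrocytes at 2% hematocrit, 0.05% parasitemia, incubated with compounds 96 h at 37 C, 5% CO2. Growth inhibition read as loss of luminescence; two-generation exposure targets delayed-death apicoplast inhibitors.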
# NS1 function inh – qHTS Assay for Inhibitors of Influenza NS1 Protein Function. 0.4% of 270,000 active. Potency, µM (doses to about 46.1 µM), for inactives: top-dose activity, positive = more growth. AID 2326, 2010; further: actives are rising curves; nearly all actives have a fitted effect of over 50% in size
#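 A cell-based growth assay was used: compounds that relieve NS1-induced slow growth of budding yeast raise OD600. Assay medium was yeast nitrogen base with ammonium sulphate and -URA supplement, pH 6.0, with 2% galactose.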
# Pf growth 48h – Primary qHTS for delayed death inhibitors of the malarial parasite plastid, 48 hour incubation | P. falciparum luciferase growth in erythrocytes, 48 h | Potency, µM (highest dose often 28.7 µM), inactives show at the top dose activity change, negative = inhibition, usual class: inhibitors | 5.9% of 310,000 active | AID 504832, 2011; active means well fitted inhibition curve with a large enough effect; inconclusive means small, poorly fitted or top-dose-only effect, or another doubt; inactive means no such curve, though single readings can be large or run the other way; further: on the % scale 0 is the no-effect control and ±100 the full control effect
#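 First compound was added to culture medium, then infected red cells at 0.1% parasitemia and 2% hematocrit (final). After incubation at 37 C under 5% CO2, luciferase detection reagent was dispensed and light output recorded.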
# Active calls of the source: *; ? = inconclusive; . = not tested or not shown. Only some compounds are listed: those with a hit (about 10% of all), similar ones and a draw of the others. Unless noted, the call rests on the fitted dose curve. Potency means the concentration at half of the fitted maximal effect.
SMILES,SARS PLP yeast,Pf growth 96h,NS1 function inh,Pf growth 48h
COc1ccc(C2c3ccc4ccccc4c3Oc3ncn(CCO)c(=N)c32)cc1OC (stereo unspecified),0%,?,1%,10µM*
O=c1c2ccccc2oc2cc(OCc3ccc(F)cc3)cc(O)c12,-3%,23%,0%,12%
Cc1cc(Cn2ccnc2)c(C)c([N+](=O)[O-])c1Cn1ccnc1,0%,?,3%,10µM*
COc1cc(OC)c(NC(=O)Cc2ccc(OC)c(S(=O)(=O)N3CCOCC3)c2)cc1Cl,7%,?,-7%,?
Cc1ccc2c(CN3CC=C(c4ccccc4)CC3)cc(=O)oc2c1C,4%,3.3µM*,-9%,5.2µM*
Cc1ccc2c(C)nc(Nc3nc(CSc4nc5ccccc5[nH]4)cc(=O)[nH]3)nc2c1,15%,?,6%,10µM*
Cc1noc2nc(-c3cccs3)cc(-c3nnc4n3CCCCC4)c12,-1%,12µM*,-7%,16%
Cc1scc(C(=O)N/N=C/c2ccc(OCC(C)C)cc2)c1C,-7%,12µM*,-18%,.
COc1ccc(CN(C)C(C)C(=O)N(C)CC(=O)Nc2ccc(C)cc2)cc1F (stereo unspecified),2%,?,.,-26%
CC(C)Cc1nc2oc3c(NCc4cccnc4)ncnc3c2c2c1CCC2,-5%,?,3%,?
Cc1cc(/C=C2\NC(=O)N(Cc3ccc(Cl)cc3)C2=O)c(C)n1C,13%,?,15%,9.3µM*
Cn1nc([N+](=O)[O-])nc1S(C)(=O)=O,-5%,4.7µM*,.,-6%
CCOc1ccc(CN(C)CC(=O)Nc2ccc(N3CCOCC3)cc2)cc1OC,11%,9%,-1%,-10%
Cc1ccc(SCC(=O)OCC(=O)NC(C)c2ccc(F)cc2)cc1 (stereo unspecified),0%,1%,.,16%
CC(=O)Nc1ccc(Cc2nc3c([nH]2)c(=O)n(C)c(=O)n3C)cc1,-1%,2%,5%,27%
N=c1c2c(ncn1CCCO)Oc1c(ccc3ccccc13)C2c1ccccc1 (stereo unspecified),-3%,?,-6%,?
CC(=O)c1cc(C(C)=O)c(C)nc1C,-4%,1.9µM*,.,5%
CCn1c(SCc2ccccc2)nnc1C1CCCCC1,18%,9.3µM*,-18%,?
Cc1cc(-c2ccc(C)c(S(=O)(=O)Nc3cc(C)on3)c2)on1,4%,?,-5%,10%
CSCC[C@H](NC(=O)OC(C)(C)C)C(=O)NCC1CCC(C(=O)N[C@@H](Cc2ccccc2)C(=O)O)CC1 (stereo partly specified),0%,1%,1%,9%
O=C(NC1CN2CCC1CC2)c1ccc(-c2ccc([N+](=O)[O-])cc2)o1 (stereo unspecified),-1%,?,13%,1.7µM*
Cc1ccc2c(CN3CCN(S(=O)(=O)c4ccc5c(c4)OCCO5)CC3)cc(=O)oc2c1C,1%,?,3%,9.3µM*
Cc1ccc(/C=C2/NC(=O)N(Cc3ccccc3)C2=O)s1,-1%,?,4µM*,10µM*
CNc1ccccc(-c2ccc3cc4c(cc3n2)OCO4)c1=O,-43%,442%,3%,253%
Oc1ccc(C[C@H]2CNCCN2CCc2cc(C(F)(F)F)cc(C(F)(F)F)c2)cc1,1%,?,.,9.3µM*
SMILES,SARS PLP yeast,Pf growth 96h,NS1 function inh,Pf growth 48h
CC(=O)c1cc(C(C)=O)c(C)[n+](C)c1C,1%,24%,1%,10µM*
Clc1ccc(-c2ccc(/C=N/Nc3cc(N4CCOCC4)nc(N4CCOCC4)n3)o2)cc1,-53%,-2%,16%,9.3µM*
COc1ccccc1N1CCN(C(=O)c2cn(Cc3ccccc3)nc2-c2cccnc2)CC1,-5%,9.3µM*,.,?
COc1ccc(S(=O)(=O)N(CC(=O)NCc2ccncc2)c2cc(C)cc(C)c2)cc1OC,-1%,24%,-3%,?
CC(NC(=O)C1CCN(S(=O)(=O)c2cnc[nH]2)CC1)c1ccccc1 (stereo unspecified),21%,-15%,11%,-25%
CC1(C)CC(O)C(C)(C)N1O (stereo unspecified),5%,13µM*,1%,80%
CCc1ccc2c(CN3CCc4cc(OC)c(OC)cc4C3)cc(=O)oc2c1,?,?,9%,-25%
CCC/C=C/C=C/C(=O)OC1/C(=C/C(=O)OC)CC2CC(C(C)O)OC(=O)CC(O)CC3CC(OC(C)=O)C(C)(C)C(O)(CC4C/C(=C/C(=O)OC)CC(/C=C\C(C)(C)C1(O)O2)O4)O3 (stereo unspecified),.,1.5µM*,.,3.8µM*
COc1ccccc1CNC(=O)CCNS(=O)(=O)c1ccc2c(c1)CC(C)N2C(C)=O (stereo unspecified),-1%,?,-6%,7%
CCCn1c(=O)n(C)c(=O)c2c(SCC(=O)NCc3ccco3)nc(C3CC3)nc21,0%,4.1µM*,-3%,.
O=C(Nc1ccccc1N1CCOCC1)c1ccc(Cl)c(S(=O)(=O)N2CCCC2)c1,-7%,?,.,?
CNc1ccccc1C(C)(C)c1cn(-c2ccc([N+](=O)[O-])cc2)nn1,-4%,?,1%,-18%
O=C(Nc1ccccc1N1CCOCC1)c1ccc(F)c(S(=O)(=O)N2CCOCC2)c1,-11%,2.1µM*,.,?
COc1ccc(N=C2C(=Nc3ccc(OC)cc3)N(c3ccc(OC)cc3)C(=S)N2C)cc1,-2%,.,-11%,5.2µM*
Cc1cc(C)n2nc(C(=O)N3CCOCC3)nc2n1,2%,?,4%,54%
Cc1ccc2c(CN3C(=O)NC4(CCCCC4)C3=O)cc(=O)oc2c1C,1%,0.13µM*,-16%,0%
Cc1ccc(C)c(N2CCN(C(=O)c3ccc(N4CCCC4=O)cc3)CC2)c1,-1%,?,-34%,-32%
CC(C)c1ccc(NC(=O)[C@@H]2CCC(=O)N2C2OC(=O)c3ccccc32)cc1 (stereo partly specified),1%,255%,7%,88%
C=C(CC)C(=O)c1ccc(OCC(=O)O)c(Cl)c1Cl,-37%,15µM*,-56%,?
COCCNc1nc2c(-c3cccc(C(F)(F)F)c3)nnn2c2ccccc12,-4%,?,2%,2%
Cc1ccc2c(Cn3ccnc3)cc(=O)oc2c1C,1%,12%,0%,-10%
Cc1cc(C)nc(SCC(=O)NC(=O)c2ccccc2O)n1,-2%,.,.,.
COc1ccc(C(=O)Oc2cc(C)c(CN3CCOCC3)cc2C)cc1OC,0%,18%,-17%,?
CCSC(=S)c1c(C)[nH]n(-c2ccccc2)c1=O,-3%,-14%,-36%,-1%
Cc1cc(C(=O)N/N=C/c2cccc([N+](=O)[O-])c2)c(C)n1-c1ccccc1,8%,?,-1%,?
c1ccc(OCc2nn3c(-c4cccnc4)nnc3s2)cc1,-2%,12µM*,-8%,?
COc1ccc(S(=O)(=O)N(C)C)cc1NC(=O)c1ccc2c(c1)NC(=O)C(C)S2 (stereo unspecified),-5%,5.2µM*,.,9.3µM*
COc1ccc(C(=O)Nc2ccccc2N2CCOCC2)cc1S(=O)(=O)N1CCOCC1,-2%,1.9µM*,.,5.9µM*
COc1cc(NC(=O)Cc2ccc(S(=O)(=O)N3CCOCC3)s2)c(OC)cc1Cl,-3%,8.3µM*,.,?
